# Data from PubChem BioAssay (NCI).
# About 83,000 compounds went through this panel and 20% of them were active in at least one assay; those are over-represented in the sample as a whole.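 Note: values are percent growth. 100 is the growth of untreated cells, values between 100 and 0 indicate rising inhibition; between -100 and 0 indicates cell death.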 Values without a mark were called inactive. Active and inactive are the calls of the source. How the source made its calls: active means growth percent below 10; inactive means the rest.
# How the values were obtained:
# Test in all cases: NCI-60 one-dose screen, 48 h (100 = growth as untreated, 0 = no growth, -100 = all killed)
# Conditions in all cases: 10 µM unless noted
# SR leukemia = test system: SR leukemia
# RPMI-8226 leukemia = test system: RPMI-8226 leukemia
# OVCAR-8 ovarian = test system: OVCAR-8 ovarian
# OVCAR-5 ovarian = test system: OVCAR-5 ovarian
# SK-OV-3 ovarian = test system: SK-OV-3 ovarian
# IGROV1 ovarian = test system: IGROV1 ovarian
# OVCAR-3 ovarian = test system: OVCAR-3 ovarian
# HS 578T breast = test system: HS 578T breast
# NCI/ADR-RES ovarian = test system: NCI/ADR-RES ovarian
# T-47D breast = test system: T-47D breast
# BT-549 breast = test system: BT-549 breast
# MDA-MB-435 melanoma = test system: MDA-MB-435 melanoma
# SW-620 colon = test system: SW-620 colon
# MCF7 breast = test system: MCF7 breast
# HCT-116 colon = test system: HCT-116 colon
# HCC-2998 colon = test system: HCC-2998 colon
# KM12 colon = test system: KM12 colon
# OVCAR-4 ovarian = test system: OVCAR-4 ovarian
SMILES,growth (SR leukemia),growth (RPMI-8226 leukemia),growth (OVCAR-8 ovarian),growth (OVCAR-5 ovarian),growth (SK-OV-3 ovarian),growth (IGROV1 ovarian),growth (OVCAR-3 ovarian),growth (HS 578T breast),growth (NCI/ADR-RES ovarian),growth (T-47D breast),growth (BT-549 breast),growth (MDA-MB-435 melanoma),growth (SW-620 colon),growth (MCF7 breast),growth (HCT-116 colon),growth (HCC-2998 colon),growth (KM12 colon),growth (OVCAR-4 ovarian)
COc1ccc(C(=O)c2cc(OC)c(OC)c(OC)c2)cc1/C=C/C(=O)c1ccc(OC)c(OC)c1,3.96% (active),8.82% (active),26.1%,0.936% (active),38.4%,29.7%,-22.1% (active),31.5%,19%,35.2%,36.5%,20%,9.37% (active),17.3%,10.4%,45.9%,9.37% (active),–
CCN1C(=S)N(CC)C2Nn3c(s/c(=C4\C(=O)N(C)c5ccccc54)c3=O)=NC21 (stereo not drawn),22.6%,36.8%,54.5%,67.5%,–,53.3%,20.2%,48.8%,6.63% (active),–,–,-43.1% (active),41.1%,29.8%,7.36% (active),79%,27.4%,47.5%
COc1cc(C(=O)/C=C/c2cc(C(=O)c3cc(OC)c(OC)c(OC)c3)ccc2OC)ccc1N,-7.95% (active),-9.87% (active),4.2% (active),-54.1% (active),32.5%,-12.7% (active),-53% (active),46.1%,1.57% (active),18%,-51.3% (active),2.47% (active),-57.3% (active),6.6% (active),-73.8% (active),-80% (active),-57.2% (active),–
CN(C)c1ccc(/C=C\N=Nc2ccc(Br)cc2)cc1,21%,50.2%,46.5%,76.6%,92.8%,66.7%,67.9%,102%,52.3%,37.1%,–,41.7%,29.5%,36.8%,50.6%,83%,29.6%,–
COc1cccc2cc(-c3cc4ccccc4[nH]3)c(=NC(=O)c3ccc(Cl)cc3)oc12,62.7%,76.1%,53.8%,85.9%,–,53.7%,–,70.8%,53%,–,62.7%,33.1%,7.3% (active),73.5%,26.9%,75.7%,33.9%,66.8%
COc1ccc(NC(=O)/N=c2\oc3c(OC)cccc3cc2-c2cc3ccccc3[nH]2)cc1,107%,173%,49.1%,88.3%,–,50%,64.4%,7.84% (active),57.7%,–,81.9%,82.6%,70.3%,70.1%,28.1%,95.5%,63.1%,69.8%
O=c1oc2cc(OS(=O)(=O)c3ccccc3)c(Cl)cc2c2c1CCCCCC2,63.4%,75.2%,89.2%,90.1%,106%,84.3%,91.3%,88.6%,67.4%,73.9%,79.1%,90%,98.1%,90.6%,74.8%,106%,92.1%,–
COc1cc(/C=C\c2cc(OC)c(OC)c(OC)c2)cc(N/C=C\C(=O)c2c[nH]c3ccccc23)c1OC,-36.8% (active),-32.8% (active),33.8%,35.3%,90.1%,40.5%,-93.6% (active),67.5%,73.5%,-5.64% (active),41.2%,29.1%,-76% (active),4.09% (active),-82.9% (active),83.2%,49.2%,–
CC1=NN2C(=NC3=C(CCC/C3=C\c3ccc(Cl)cc3)C2c2ccc(Cl)cc2)S1 (stereo not drawn),64.5%,-18.4% (active),90.2%,103%,115%,103%,108%,101%,106%,89.1%,–,45.8%,97.3%,24.2%,-37.2% (active),80.6%,77.2%,–
CCCCCCCC/C=C\CCCCCCCCOc1ccccc1CCOP(=O)(O)OCC[N+](C)(C)C,42.4%,-0.933% (active),60.3%,85.1%,–,9.7% (active),56.4%,88%,98.4%,–,88.3%,92.7%,67.8%,74.2%,27.2%,74.3%,21.8%,80.3%
CC(C)(C)OC(=O)N[C@@H](Cc1ccccc1)C(=O)N(Cc1ccccc1)C1(C(=O)NCc2ccccc2)CCN(Cc2ccccc2)CC1,-0.167% (active),22.8%,22.6%,31.1%,69.9%,59.1%,48.5%,71.5%,12.1%,38%,71%,41%,22.9%,25.2%,20.9%,47%,18.7%,–
O=C(Nc1ccc(Cl)cc1)c1cc(-c2ccc(F)cc2)c2sc(=O)[nH]c2n1,16.6%,10.9%,13%,72.2%,0.427% (active),29.3%,14%,29.4%,3.43% (active),3.75% (active),-13.1% (active),8.39% (active),14.5%,4.61% (active),3.3% (active),22%,6.83% (active),–
CCn1cc(C(=O)O)c(=O)c2cc(F)c(N3CCN(S(=O)(=O)c4ccc(Cl)cc4Cl)CC3)cc21,-19.7% (active),9.07% (active),5.84% (active),7.92% (active),1.7% (active),7.5% (active),7.89% (active),–,9.34% (active),1.7% (active),-4.59% (active),–,16.4%,89.2%,6.37% (active),30.6%,9.4% (active),–
CC1=C(C#N)C(C)(C)C(C#N)=C(C)N1,95.8%,98.3%,100%,87.7%,110%,121%,–,102%,–,96.6%,100%,105%,102%,96.7%,104%,108%,103%,–
COc1cc(CNC(=O)CSc2nc3ccccc3c(=O)n2Cc2cc(OC)c(OC)c(OC)c2)cc(OC)c1OC,123%,102%,96.4%,102%,108%,97.9%,–,110%,103%,89.7%,104%,103%,–,92.7%,97.5%,–,102%,–
CC(C)(C)c1ccc(S(=O)(=O)Oc2ccc3c4c(c(=O)oc3c2)CCCCC4)cc1,31.4%,40.4%,77.2%,70%,71.4%,68.6%,52.7%,40%,20.1%,45.9%,46.6%,11.9%,–,32.3%,36.6%,74.5%,55.1%,–
COC1=CC(c2ccc[nH]2)=N/C1=C\c1[nH]c(C)c(C(=O)CCCCC(=O)NCc2ccccc2)c1C,91%,65.6%,31.5%,47.3%,83.3%,–,-5.91% (active),72%,42%,50.5%,–,-20% (active),-96.7% (active),-100% (active),-83.1% (active),57.8%,-25.2% (active),–
CC/C=C\C/C=C\C[C@H](O)C/C=C1/C(=O)C=C[C@H]1C/C=C\CCC(=O)OC,7.38% [8.25 µM] (active),3.22% [8.25 µM] (active),15.3% [8.25 µM],71.1% [8.25 µM],85.6% [8.25 µM],37.3% [8.25 µM],4.28% [8.25 µM] (active),69.1% [8.25 µM],39.8% [8.25 µM],16.7% [8.25 µM],14.6% [8.25 µM],-14.1% [8.25 µM] (active),6.55% [8.25 µM] (active),28.1% [8.25 µM],-41.6% [8.25 µM] (active),61.2% [8.25 µM],3.51% [8.25 µM] (active),–
